According to the supplement of paper PMC10849652:
The full data set covers some 7,900 targets. This sample favours those with a hit. About 0.6% of all pairs of compound and target were hits.

Each target was assayed with C1=CC=C(C=C1)[C@H](COC2=CC3=C(C=C2)NC(=O)N3)NC(=O)C4=CC=CN(C4=O)CC5=CC(=C(C=C5)F)F (assay: log2 fold change, soluble protein after heating vs DMSO (PISA); higher = thermal stabilisation; K562 cells, 10 uM, 30 min; active = over 0.2 and 3.5 SD of the protein, either way, in both replicates (recomputed)).
Summary of the method: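 For each measurement, 10 μM compound was applied for 30 min to K562 cells at 2×10^6 cells/mL. Aliquots were heated for 3 min across 48°C-58°C, pooled, and extracted in PBS with 0.5% NP-40 at 4°C; the supernatant after 21,000xg for 90 min was soluble protein. This was quantified by TMTpro 16plex LC-MS/MS with channel sums equalised, and thermal stability was reported relative to control samples from duplicates, on a log2 fold-change scale.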

Sequence of UniProt P68366 (P68366 whole entry, looked up): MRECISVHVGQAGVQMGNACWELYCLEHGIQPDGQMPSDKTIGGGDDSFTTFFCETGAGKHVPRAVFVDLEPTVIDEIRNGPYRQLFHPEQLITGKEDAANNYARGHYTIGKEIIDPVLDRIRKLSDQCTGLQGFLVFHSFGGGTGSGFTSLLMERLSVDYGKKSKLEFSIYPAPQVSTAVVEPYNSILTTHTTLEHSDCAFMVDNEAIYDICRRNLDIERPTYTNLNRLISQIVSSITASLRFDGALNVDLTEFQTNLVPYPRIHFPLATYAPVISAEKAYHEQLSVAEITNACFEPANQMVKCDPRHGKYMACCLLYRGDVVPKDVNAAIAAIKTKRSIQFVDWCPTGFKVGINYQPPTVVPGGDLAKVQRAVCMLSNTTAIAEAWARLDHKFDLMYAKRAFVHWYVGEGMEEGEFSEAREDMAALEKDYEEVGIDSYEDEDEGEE
Sequence of UniProt O00220 (O00220 whole entry, looked up): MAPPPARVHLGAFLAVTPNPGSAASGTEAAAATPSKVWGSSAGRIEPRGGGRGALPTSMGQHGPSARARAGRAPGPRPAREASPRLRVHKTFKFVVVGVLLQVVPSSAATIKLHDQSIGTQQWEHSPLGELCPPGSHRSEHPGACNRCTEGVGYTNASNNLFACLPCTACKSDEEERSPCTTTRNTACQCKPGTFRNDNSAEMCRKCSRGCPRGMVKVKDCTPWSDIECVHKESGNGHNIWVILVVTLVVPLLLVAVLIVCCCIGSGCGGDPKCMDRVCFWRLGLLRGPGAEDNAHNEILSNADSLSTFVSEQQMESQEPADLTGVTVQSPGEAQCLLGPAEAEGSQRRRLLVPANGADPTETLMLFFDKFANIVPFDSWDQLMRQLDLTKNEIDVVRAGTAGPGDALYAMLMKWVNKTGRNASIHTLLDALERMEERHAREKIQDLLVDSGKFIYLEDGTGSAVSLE
Sequence of UniProt Q9UID3 (Q9UID3 whole entry, looked up): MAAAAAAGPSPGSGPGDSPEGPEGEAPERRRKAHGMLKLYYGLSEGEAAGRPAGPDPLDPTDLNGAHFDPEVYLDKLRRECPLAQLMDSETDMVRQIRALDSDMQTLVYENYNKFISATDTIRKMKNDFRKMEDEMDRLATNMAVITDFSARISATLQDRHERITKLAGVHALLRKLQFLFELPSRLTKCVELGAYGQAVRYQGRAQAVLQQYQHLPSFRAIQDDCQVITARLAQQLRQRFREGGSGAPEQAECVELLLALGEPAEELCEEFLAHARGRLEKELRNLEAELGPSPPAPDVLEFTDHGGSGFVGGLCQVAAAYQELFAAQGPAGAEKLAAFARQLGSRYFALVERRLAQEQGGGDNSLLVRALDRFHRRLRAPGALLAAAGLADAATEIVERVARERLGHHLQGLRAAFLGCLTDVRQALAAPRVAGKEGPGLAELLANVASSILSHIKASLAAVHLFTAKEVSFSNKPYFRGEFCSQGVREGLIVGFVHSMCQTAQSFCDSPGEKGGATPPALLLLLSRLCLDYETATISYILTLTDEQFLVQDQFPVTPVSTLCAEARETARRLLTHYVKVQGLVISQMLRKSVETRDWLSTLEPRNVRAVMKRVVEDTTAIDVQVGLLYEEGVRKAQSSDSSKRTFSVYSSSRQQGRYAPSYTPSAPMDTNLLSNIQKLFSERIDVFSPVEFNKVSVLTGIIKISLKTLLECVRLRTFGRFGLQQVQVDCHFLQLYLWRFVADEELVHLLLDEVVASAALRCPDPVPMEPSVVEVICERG
Sequence of UniProt Q13263 (Q13263 whole entry, looked up): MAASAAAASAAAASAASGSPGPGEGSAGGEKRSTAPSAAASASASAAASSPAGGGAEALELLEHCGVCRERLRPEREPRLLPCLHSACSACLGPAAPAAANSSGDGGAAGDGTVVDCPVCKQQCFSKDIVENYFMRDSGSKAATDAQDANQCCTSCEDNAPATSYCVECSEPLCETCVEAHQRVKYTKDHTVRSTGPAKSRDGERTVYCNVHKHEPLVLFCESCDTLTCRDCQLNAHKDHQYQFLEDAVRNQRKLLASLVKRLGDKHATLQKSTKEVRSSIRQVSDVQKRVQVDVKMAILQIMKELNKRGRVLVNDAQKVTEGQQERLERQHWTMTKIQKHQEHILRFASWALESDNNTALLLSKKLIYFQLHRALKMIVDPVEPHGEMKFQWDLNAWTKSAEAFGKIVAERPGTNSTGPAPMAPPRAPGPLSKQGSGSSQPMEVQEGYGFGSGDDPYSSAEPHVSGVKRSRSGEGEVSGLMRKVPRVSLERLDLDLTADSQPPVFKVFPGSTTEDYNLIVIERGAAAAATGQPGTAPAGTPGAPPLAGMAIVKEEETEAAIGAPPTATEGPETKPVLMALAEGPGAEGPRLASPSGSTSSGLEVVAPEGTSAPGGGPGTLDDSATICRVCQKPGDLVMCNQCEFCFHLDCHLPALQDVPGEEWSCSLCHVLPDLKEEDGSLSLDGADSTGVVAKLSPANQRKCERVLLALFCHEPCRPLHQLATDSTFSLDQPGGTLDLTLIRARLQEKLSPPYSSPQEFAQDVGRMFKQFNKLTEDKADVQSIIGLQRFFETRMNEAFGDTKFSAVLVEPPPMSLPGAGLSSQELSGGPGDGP
Sequence of UniProt Q5U3C3 (Q5U3C3 whole entry, looked up): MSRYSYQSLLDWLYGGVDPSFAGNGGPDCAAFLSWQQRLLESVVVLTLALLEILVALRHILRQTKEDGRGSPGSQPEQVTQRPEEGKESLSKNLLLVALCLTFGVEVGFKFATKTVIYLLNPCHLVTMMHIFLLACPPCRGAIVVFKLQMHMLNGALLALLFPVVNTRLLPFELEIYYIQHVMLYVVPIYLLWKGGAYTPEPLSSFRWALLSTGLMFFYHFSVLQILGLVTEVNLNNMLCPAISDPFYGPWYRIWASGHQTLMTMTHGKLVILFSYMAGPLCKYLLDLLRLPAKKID
Sequence of UniProt Q16763 (Q16763 whole entry, looked up): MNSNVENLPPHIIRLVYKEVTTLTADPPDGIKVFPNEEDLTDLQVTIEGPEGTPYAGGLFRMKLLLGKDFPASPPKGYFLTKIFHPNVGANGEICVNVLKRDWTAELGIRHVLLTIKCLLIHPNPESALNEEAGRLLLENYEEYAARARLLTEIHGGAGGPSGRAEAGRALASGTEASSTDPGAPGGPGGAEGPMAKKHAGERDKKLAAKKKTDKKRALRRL
Sequence of UniProt P61960 (P61960 whole entry, looked up): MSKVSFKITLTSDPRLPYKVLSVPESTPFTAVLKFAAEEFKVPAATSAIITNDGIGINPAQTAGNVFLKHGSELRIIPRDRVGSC
Sequence of UniProt Q9NQH7 (Q9NQH7 whole entry, looked up): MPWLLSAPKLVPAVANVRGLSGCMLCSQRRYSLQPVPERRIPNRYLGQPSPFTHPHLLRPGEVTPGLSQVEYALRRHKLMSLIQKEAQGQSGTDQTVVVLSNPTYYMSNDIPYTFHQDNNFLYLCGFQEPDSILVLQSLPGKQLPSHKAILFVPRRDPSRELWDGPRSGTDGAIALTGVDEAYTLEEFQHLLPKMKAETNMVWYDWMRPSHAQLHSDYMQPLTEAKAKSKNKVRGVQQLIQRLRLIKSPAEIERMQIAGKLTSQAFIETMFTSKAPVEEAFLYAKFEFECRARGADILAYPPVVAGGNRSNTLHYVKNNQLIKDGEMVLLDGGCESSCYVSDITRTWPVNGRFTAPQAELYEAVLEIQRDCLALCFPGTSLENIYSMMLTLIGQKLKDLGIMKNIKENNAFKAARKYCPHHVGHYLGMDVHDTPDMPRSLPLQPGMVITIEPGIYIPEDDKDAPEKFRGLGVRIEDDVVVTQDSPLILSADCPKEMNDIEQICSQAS
Sequence of UniProt Q96QU8 (Q96QU8 whole entry, looked up): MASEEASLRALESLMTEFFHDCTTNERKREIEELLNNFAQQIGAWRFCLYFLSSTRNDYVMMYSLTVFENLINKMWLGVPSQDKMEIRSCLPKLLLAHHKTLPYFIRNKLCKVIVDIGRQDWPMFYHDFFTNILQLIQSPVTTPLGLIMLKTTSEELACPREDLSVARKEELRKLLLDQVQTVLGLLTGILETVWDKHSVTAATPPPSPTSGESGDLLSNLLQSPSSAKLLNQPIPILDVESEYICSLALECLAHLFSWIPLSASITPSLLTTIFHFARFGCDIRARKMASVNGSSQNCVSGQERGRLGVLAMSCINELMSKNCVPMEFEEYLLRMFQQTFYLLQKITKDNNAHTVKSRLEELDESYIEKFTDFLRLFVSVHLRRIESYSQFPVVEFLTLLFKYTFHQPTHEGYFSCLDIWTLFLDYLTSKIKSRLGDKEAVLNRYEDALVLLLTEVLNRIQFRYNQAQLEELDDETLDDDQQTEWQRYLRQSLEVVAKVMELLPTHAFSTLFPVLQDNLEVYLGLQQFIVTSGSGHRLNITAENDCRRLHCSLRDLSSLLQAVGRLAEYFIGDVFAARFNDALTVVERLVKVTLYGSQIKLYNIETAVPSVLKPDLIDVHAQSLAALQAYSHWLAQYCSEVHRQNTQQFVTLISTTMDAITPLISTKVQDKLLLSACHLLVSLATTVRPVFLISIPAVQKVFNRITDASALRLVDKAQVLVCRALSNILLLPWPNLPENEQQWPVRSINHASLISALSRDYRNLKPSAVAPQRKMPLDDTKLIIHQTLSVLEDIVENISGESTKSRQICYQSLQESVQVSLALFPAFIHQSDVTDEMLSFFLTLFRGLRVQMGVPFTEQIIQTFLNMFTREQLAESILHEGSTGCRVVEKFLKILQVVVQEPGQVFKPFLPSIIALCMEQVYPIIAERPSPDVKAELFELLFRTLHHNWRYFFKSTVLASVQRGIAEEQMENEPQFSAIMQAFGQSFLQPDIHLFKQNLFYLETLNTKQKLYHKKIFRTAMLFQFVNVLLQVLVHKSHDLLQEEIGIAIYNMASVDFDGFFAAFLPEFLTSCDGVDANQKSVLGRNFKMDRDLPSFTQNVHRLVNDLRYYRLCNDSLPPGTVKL
Sequence of UniProt Q9UL33 (Q9UL33 whole entry, looked up): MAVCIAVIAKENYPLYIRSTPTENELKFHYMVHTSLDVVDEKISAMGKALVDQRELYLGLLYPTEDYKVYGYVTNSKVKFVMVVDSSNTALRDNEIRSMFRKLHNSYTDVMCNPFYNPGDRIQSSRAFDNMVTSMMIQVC

Row | Target | log2 fold change
1 | VPS51 (UniProt Q9UID3) | -0.047 (inactive)
2 | VPS11 (UniProt Q9H270) | -0.089 (inactive)
3 | VPS41 (UniProt P49754) | -0.028 (inactive)
4 | UBIAD1 (UniProt Q9Y5Z9) | 0.012 (inactive)
5 | WDR41 (UniProt Q9HAD4) | -0.045 (inactive)
6 | WDR46 (UniProt O15213) | 0.058 (inactive)
7 | UBE4A isoform 2 (UniProt Q14139) | -0.051 (inactive)
8 | WASH2P (UniProt Q6VEQ5) | 0.015 (inactive)
9 | TPP1 (UniProt O14773) | 0.019 (inactive)
10 | USP9X (UniProt Q93008) | -0.049 (inactive)
11 | XPO6 (UniProt Q96QU8) | 0.35 (inactive)
12 | WDR61 (UniProt Q9GZS3) | -0.035 (inactive)
13 | WDHD1 (UniProt O75717) | -0.014 (inactive)
14 | TMEM164 (UniProt Q5U3C3) | -0.195 (inactive)
15 | UTP14A (UniProt Q9BVJ6) | 0.039 (inactive)
16 | TRAPPC2L (UniProt Q9UL33) | -0.014 (inactive)
17 | UBXN10 (UniProt Q96LJ8) | 0.011 (inactive)
18 | UBE2D1 (UniProt P51668) | -0.053 (inactive)

Row | Target | log2 fold change
19 | TUT4 (UniProt Q5TAX3) | -0.029 (inactive)
20 | USP3 (UniProt Q9Y6I4) | 0 (inactive)
21 | TNNC2 (UniProt P02585) | 0.043 (inactive)
22 | UBE2S (UniProt Q16763) | 0.002 (inactive)
23 | VRK2 (UniProt Q86Y07) | 0.001 (inactive)
24 | TRIM28 (UniProt Q13263) | -0.029 (inactive)
25 | XPNPEP3 (UniProt Q9NQH7) | -0.004 (inactive)
26 | WDR75 (UniProt Q8IWA0) | -0.031 (inactive)
27 | UFM1 isoform 2 (UniProt P61960) | -0.032 (inactive)
28 | TXNRD1 (UniProt Q16881) | -0.066 (inactive)
29 | TUBA4A (UniProt P68366) | -0.02 (inactive)
30 | TMEM223 (UniProt A0PJW6) | 0.069 (inactive)
31 | VTI1A (UniProt Q96AJ9) | 0.032 (inactive)
32 | VPS33A (UniProt Q96AX1) | -0.039 (inactive)
33 | WARS2 (UniProt Q9UGM6) | -0.025 (inactive)
34 | TTI2 (UniProt Q6NXR4) | 0.07 (inactive)
35 | TNFRSF10A (UniProt O00220) | 0.033 (inactive)
36 | WASHC2A (UniProt Q641Q2) | -0.006 (inactive)
